Experimental data from PubChem BioAssay (EPA / NIEHS).
The source made the active and inactive calls. The calls were made as follows: active = hit-call score of the fitted dose curve at least 0.9, where 1 is the maximum; inactive = score below 0.9.

Experiments:
Settings in all cases: mRNA level, 48 h; actives raise or lower the signal
[1] = read-out: Intercellular Adhesion Molecule 1 (ICAM1), ICAM1 (gene 3383); experiment: LTEA_HepaRG_ICAM1: Life Technologies and Expression Analysis (LTEA) Assay for Intercellular Adhesion Molecule 1 (ICAM1) using HepaRG (AID 2283507)
Outline: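 ICAM1 transcript levels measured by qRT-PCR, normalized to three housekeeping genes (ACTB, GAPDH, POLR2A), after 48 h chemical exposure of HepaRG cells. Duplicate eight-point half-log series from 100 uM in 0.5% DMSO; gain or loss fitted against vehicle.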

[2] = read-out: Insulin-like growth factor-binding protein 1 (IGFBP1), IGFBP1 (gene 3484); experiment: LTEA_HepaRG_IGFBP1: Life Technologies and Expression Analysis (LTEA) Assay for Insulin-like growth factor-binding protein 1 (IGFBP1) using HepaRG (AID 2283508)
Outline: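 Read-out is qRT-PCR transcript level normalized to three housekeeping genes, fitted in both directions against 0.5% DMSO. Differentiated HepaRG cells received eight half-log concentrations (top 100 uM) in duplicate for 48 h in serum-free induction medium.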

[3] = read-out: Interleukin 6 (IL6), IL6 (gene 3569); experiment: LTEA_HepaRG_IL6: Life Technologies and Expression Analysis (LTEA) Assay for Interleukin 6 (IL6) using HepaRG (AID 2283509)
Outline: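 qRT-PCR read-out of IL6 transcript, normalized to three housekeeping genes, after 48 h chemical exposure of HepaRG cells; 8-point half-log series, top 100 uM, 0.5% DMSO vehicle. Bidirectional curve fitting against DMSO baseline.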

[4] = read-out: Potassium channel subfamily K member 1 (KCNK1), KCNK1 (gene 3775); experiment: LTEA_HepaRG_KCNK1: Life Technologies and Expression Analysis (LTEA) Assay for Potassium channel subfamily K member 1 (KCNK1) using HepaRG (AID 2283511)
Outline: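 HepaRG, 48 h exposure, 8-pt half-log series top 100 uM, 0.5% DMSO vehicle, duplicates. Readout: KCNK1 transcript by qRT-PCR (Fluidigm array), housekeeping-normalized; bidirectional curve fit relative to DMSO baseline.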

[5] = read-out: Keratin 19 (KRT19), KRT19 (gene 3880); experiment: LTEA_HepaRG_KRT19: Life Technologies and Expression Analysis (LTEA) Assay for Keratin 19 (KRT19) using HepaRG (AID 2283512)
Outline: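 KRT19 transcript measured by TaqMan qRT-PCR, referenced to three housekeeping genes, after HepaRG cells received test chemicals for 48 h. Eight half-log concentrations, top 100 uM, 0.5% DMSO vehicle; increases and decreases both fitted.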

[6] = read-out: Lipase C (LIPC), LIPC (gene 3990); experiment: LTEA_HepaRG_LIPC: Life Technologies and Expression Analysis (LTEA) Assay for Lipase C (LIPC) using HepaRG (AID 2283514)
Outline: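 HepaRG, 48 h exposure, 8-pt half-log series from 100 uM in 0.5% DMSO, duplicates. Readout: LIPC mRNA by Fluidigm qRT-PCR, housekeeping-normalized (ACTB/GAPDH/POLR2A). Gain or loss fitted bidirectionally against DMSO baseline.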

[7] = read-out: MicroRNA 122 (MIR122), gene 406906; experiment: LTEA_HepaRG_MIR122: Life Technologies and Expression Analysis (LTEA) Assay for MicroRNA 122 (MIR122) using HepaRG (AID 2283516); also: the transcript read is the microRNA miR-122
Outline: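 qRT-PCR read-out (TaqMan, Fluidigm array), normalized to three housekeeping genes; HepaRG cells dosed 48 h at 8 concentrations up to 100 uM in 0.5% DMSO, duplicate; gain or loss fitted against DMSO baseline.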

[8] = read-out: matrix metalloproteinase-10 (MMP10), MMP10 (gene 4319); experiment: LTEA_HepaRG_MMP10: Life Technologies and Expression Analysis (LTEA) Assay for matrix metalloproteinase-10 (MMP10) using HepaRG (AID 2283517)
Outline: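 Transcript levels come from Fluidigm qRT-PCR normalized to three housekeeping genes, with curves fitted bidirectionally against 0.5% DMSO. Human HepaRG cells were dosed for 48 hours at concentrations up to 100 uM.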

MYC, MYC (gene 4609) = experiment: LTEA_HepaRG_MYC: Life Technologies and Expression Analysis (LTEA) Assay for MYC using HepaRG (AID 2283518)
Outline: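 MYC transcript changes, up or down relative to 0.5% DMSO, from TaqMan qRT-PCR normalized to three housekeeping genes. Human HepaRG cultures received chemicals for 48 h at eight half-log concentrations up to 100 uM, in duplicate.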

[9] = read-out: matrix metalloproteinase-3 (MMP3), MMP3 (gene 4314); experiment: LTEA_HepaRG_MMP3: Life Technologies and Expression Analysis (LTEA) Assay for matrix metalloproteinase-3 (MMP3) using HepaRG (AID 2283519)
Outline: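 qRT-PCR read-out of MMP3 mRNA (normalised to three housekeeping genes) in HepaRG liver cells after 48 h chemical exposure; 8-point half-log series, top 100 uM, 0.5% DMSO vehicle. Bidirectional curve fitting against DMSO baseline.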

[10] = read-out: Nuclear factor NF-kappa-B p105 subunit (Homo sapiens) (UniProt P19838); experiment: LTEA_HepaRG_NFKB1: Life Technologies and Expression Analysis (LTEA) Assay for Nuclear Factor Kappa B Subunit 1 (NFKB1) using HepaRG (AID 2283521)
Outline: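 Differentiated human HepaRG cells were exposed for 48 h in serum-free induction medium to eight concentrations (top 100 uM, half-log steps, 0.5% DMSO), in duplicate. NFKB1 mRNA was measured by TaqMan qRT-PCR, normalized to ACTB/GAPDH/POLR2A, and fitted bidirectionally against DMSO.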

[11] = read-out: Protein phosphatase 2A (PPP2R4), PTPA (gene 5524); experiment: LTEA_HepaRG_PPP2R4: Life Technologies and Expression Analysis (LTEA) Assay for Protein phosphatase 2A (PPP2R4) using HepaRG (AID 2283522)
Outline: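 HepaRG, 48 h exposure, 8-pt half-log series from 100 uM, 0.5% DMSO vehicle, duplicates. Readout: PPP2R4 mRNA, Fluidigm qRT-PCR, housekeeping-normalized. Bidirectional curve fit vs DMSO baseline.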

[12] = read-out: Phosphatase and tensin (PTEN), PTEN (gene 5728); experiment: LTEA_HepaRG_PTEN: Life Technologies and Expression Analysis (LTEA) Assay for Phosphatase and tensin (PTEN) using HepaRG (AID 2283523)
Outline: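 HepaRG, 48 h exposure, 8-pt half-log series from 100 uM top, 0.5% DMSO vehicle, duplicates. Readout: Fluidigm qRT-PCR of PTEN transcript; housekeeping normalization (ACTB, GAPDH, POLR2A). Gain or loss fitted relative to DMSO baseline.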

[13] = read-out: solute carrier (SLC22A1), SLC22A1 (gene 6580); experiment: LTEA_HepaRG_SLC22A1: Life Technologies and Expression Analysis (LTEA) Assay for solute carrier (SLC22A1) using HepaRG (AID 2283524)
Outline: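 qRT-PCR readout (TaqMan, Fluidigm arrays) of SLC22A1 transcript, normalized to three housekeeping genes; bidirectional curve fit relative to 0.5% DMSO vehicle. Differentiated human HepaRG cells, 48 h chemical exposure, top concentration 100 uM, half-log steps, eight points.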

[14] = read-out: Pyruvate Dehydrogenase Kinase 4 (PDK4), PDK4 (gene 5166); experiment: LTEA_HepaRG_PDK4: Life Technologies and Expression Analysis (LTEA) Assay for Pyruvate Dehydrogenase Kinase 4 (PDK4) using HepaRG (AID 2283525)
Outline: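 HepaRG (human liver line), 48 h chemical exposure, 8-pt half-log CRC top 100 uM, 0.5% DMSO vehicle, duplicates. Readout: TaqMan qRT-PCR of PDK4 mRNA, housekeeping-normalized; gain/loss fit relative to DMSO baseline.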

[15] = read-out: NAD(P)H dehydrogenase [quinone] 1 (NQO1), NQO1 (gene 1728); experiment: LTEA_HepaRG_NQO1: Life Technologies and Expression Analysis (LTEA) Assay for NAD(P)H dehydrogenase [quinone] 1 (NQO1) using HepaRG (AID 2283526)
Outline: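 qRT-PCR read-out (Fluidigm TaqMan), normalized to three housekeeping genes, after 48 h chemical exposure of HepaRG cells. Concentrations: eight points, top 100 uM, half-log steps, 0.5% DMSO vehicle. Gain or loss of signal fitted relative to DMSO.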

[16] = read-out: Lipoprotein lipase (LPL), LPL (gene 4023); experiment: LTEA_HepaRG_LPL: Life Technologies and Expression Analysis (LTEA) Assay for Lipoprotein lipase (LPL) using HepaRG (AID 2283515)
Outline: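 HepaRG, 48 h exposure, 8-pt half-log dilutions from 100 uM, 0.5% DMSO vehicle, duplicates; qRT-PCR (Fluidigm array) of LPL mRNA vs housekeeping genes; bidirectional curve fit relative to DMSO baseline.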

[17] = read-out: Paternally Expressed 10 (PEG10), PEG10 (gene 23089); experiment: LTEA_HepaRG_PEG10: Life Technologies and Expression Analysis (LTEA) Assay for Paternally Expressed 10 (PEG10) using HepaRG (AID 2283520);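 as to AC50: PEG10 transcript by qRT-PCR normalised to ACTB GAPDH and POLR2A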
Outline: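 qRT-PCR read-out: PEG10 mRNA normalised to three housekeeping genes, fitted bidirectionally against 0.5% DMSO vehicle. HepaRG cells received test chemicals for 48 h in serum-free induction medium, 8 points, top 100 uM, half-log steps.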

Measured: AC50

Chain of Nuclear factor NF-kappa-B p105 subunit (Homo sapiens) (P19838 whole entry, looked up): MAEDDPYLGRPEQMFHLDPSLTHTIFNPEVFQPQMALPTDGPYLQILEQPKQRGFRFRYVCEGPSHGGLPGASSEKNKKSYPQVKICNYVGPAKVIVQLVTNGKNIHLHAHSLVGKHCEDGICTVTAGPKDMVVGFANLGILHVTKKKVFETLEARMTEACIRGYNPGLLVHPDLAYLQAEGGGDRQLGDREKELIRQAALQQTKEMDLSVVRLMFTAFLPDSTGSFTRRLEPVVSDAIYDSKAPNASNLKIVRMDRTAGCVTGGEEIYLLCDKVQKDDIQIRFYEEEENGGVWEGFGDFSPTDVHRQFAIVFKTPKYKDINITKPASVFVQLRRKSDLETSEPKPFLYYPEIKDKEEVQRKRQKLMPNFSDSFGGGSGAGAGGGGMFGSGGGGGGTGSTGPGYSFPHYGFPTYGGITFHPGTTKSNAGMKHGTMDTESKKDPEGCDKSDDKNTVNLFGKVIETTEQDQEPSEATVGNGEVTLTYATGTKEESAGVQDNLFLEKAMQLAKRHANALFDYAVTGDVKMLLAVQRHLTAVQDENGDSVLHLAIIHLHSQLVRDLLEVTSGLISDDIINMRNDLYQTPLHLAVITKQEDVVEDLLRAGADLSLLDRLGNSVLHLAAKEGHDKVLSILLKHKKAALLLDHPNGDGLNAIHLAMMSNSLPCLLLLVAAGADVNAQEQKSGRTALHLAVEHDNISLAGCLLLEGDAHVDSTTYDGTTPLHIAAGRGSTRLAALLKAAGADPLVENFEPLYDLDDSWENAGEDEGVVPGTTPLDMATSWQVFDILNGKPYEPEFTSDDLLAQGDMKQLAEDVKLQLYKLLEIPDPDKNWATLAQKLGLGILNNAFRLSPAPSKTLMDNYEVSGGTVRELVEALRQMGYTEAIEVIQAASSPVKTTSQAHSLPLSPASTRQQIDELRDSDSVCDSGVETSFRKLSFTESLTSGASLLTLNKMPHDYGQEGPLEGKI

CC(C)(C)CC(C)(C)c1ccc(O)c(-n2nc3ccccc3n2)c1
active: [13] 74.5 µM
not listed: [16] | [17]
inactive: all other assays above

CCc1ccc(CCOc2ccc(CC3SC(=O)NC3=O)cc2)nc1 (stereo not drawn)
inactive: [4] | [9] | [10] | [12] | [15]
active: [1] 50 µM | [2] 82 µM | [3] 88.8 µM | [5] 31.3 µM | [6] 82 µM | [7] 72.7 µM | [8] 86.3 µM | [11] 50 µM | [13] 66.6 µM | [14] 11.6 µM

Cc1cc(CCN2CCN(c3nsc4ccccc34)CC2)cc2c1NC(=O)CC2(C)C
active: [2] 90.9 µM | [3] 79.3 µM | [5] 50 µM | [6] 81.6 µM | [16] 50 µM | [7] 78.5 µM | [13] 84.8 µM | [14] 4.39 µM
not listed: MYC, MYC (gene 4609)
inactive: all other assays above

c1ccc2c(c1)ccc1ccccc12
not listed: MYC, MYC (gene 4609) | [16] | [17]
inactive: all other assays above

CC(C)(C)c1cccc(C(C)(C)C)c1O
not listed: MYC, MYC (gene 4609) | [16] | [17]
inactive: all other assays above

CC(C)(C)c1cc(C(C)(C)C)c(O)c(C(C)(C)C)c1
active: [14] 23.5 µM
not listed: MYC, MYC (gene 4609) | [10] | [16] | [17]
inactive: all other assays above

Cc1oc(-c2ccccc2)nc1CCOc1ccc(C[C@H](Nc2ccccc2C(=O)c2ccccc2)C(=O)O)cc1
active: [1] 26.8 µM | [2] 30.9 µM | [3] 26.3 µM | [4] 15.8 µM | [5] 13.2 µM | [8] 25 µM | [9] 50 µM | [11] 29.1 µM | [12] 23 µM | [13] 50 µM | [14] 0.338 µM | [15] 29.6 µM
inactive: [6] | [16] | [7] | [10]

CCN(CC)CCNc1ccc(CNC=O)c2sc3ccc(OC)cc3c(=O)c12
active: [1] 62.6 µM | [2] 94.1 µM | [3] 76.8 µM | [4] 75.2 µM | [5] 12.7 µM | [7] 27.5 µM | [8] 78.5 µM | [9] 86.4 µM | [17] 62 µM | [11] 50 µM | [12] 50 µM | [13] 13.9 µM | [14] 44.3 µM
inactive: [6] | [15]
